According to publication PMC7826789 (International Journal of Molecular Sciences, 2021):

What was measured:
Conditions in all cases: Compound Concentration (nM):1000
INSRR = system: INSRR
INSR = system: INSR
IRAK1 = system: IRAK1
IRAK3 = system: IRAK3
IRAK4 = system: IRAK4
ITK = system: ITK
[1] = system: JAK1(JH1domain-catalytic)
[2] = system: JAK1(JH2domain-pseudokinase)
[3] = system: JAK2(JH1domain-catalytic)
[4] = system: JAK3(JH1domain-catalytic)
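Further: KINOMEscan scanMAX binding as percent activity remaining versus control; lower means stronger binding.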

| SMILES | Percent Control (INSRR) [%] | Percent Control (INSR) [%] | Percent Control (IRAK1) [%] | Percent Control (IRAK3) [%] | Percent Control (IRAK4) [%] | Percent Control (ITK) [%] | Percent Control [1] [%] | Percent Control [2] [%] | Percent Control [3] [%] | Percent Control [4] [%] |
| --- | --- | --- | --- | --- | --- | --- | --- | --- | --- | --- |
| O=C1Nc2ccc(C(=O)c3ccco3)cc2C1=Cc1cc(Cl)c(O)c(Cl)c1 [GW406108X] | 100 | 91 | 86 | 100 | 64 | 100 | 100 | 7.3 | 47 | 2.1 |
| CCS(=O)(=O)c1ccc(OC)c(Nc2ncc(-c3cccc(OC)c3)o2)c1 [GW580509X] | 100 | 95 | 90 | 100 | 100 | 100 | 100 | 97 | 94 | 62 |
| COc1cc(C)c(N(C)C(=O)CN(C)C)cc1Nc1nc(Nc2cccc(F)c2C(N)=O)c2cc[nH]c2n1 [GSK2219385] | 2.9 | 4.3 | 95 | 97 | 95 | 99 | 88 | 81 | 100 | 92 |
| NS(=O)(=O)c1ccc(N/N=C2\C(=O)Nc3ccc(Cl)cc32)cc1 [GW280670X] | 100 | 100 | 100 | 100 | 100 | 100 | 100 | 80 | 100 | 100 |
| CCn1c(-c2nonc2N)nc2c(C#CC(C)(C)O)nc(OCCNC)cc21.Cl [GSK949675] | 100 | 100 | 92 | 100 | 88 | 100 | 100 | 100 | 96 | 87 |
| NS(=O)(=O)c1ccc(N/N=C2\C(=O)Nc3ccc(-c4cnco4)cc32)cc1 [GW276655] | 83 | 73 | 79 | 100 | 90 | 93 | 100 | 31 | 54 | 16 |
| NS(=O)(=O)c1ccc(N/N=C2\C(=O)Nc3ccc(C(=O)NCCc4c[nH]cn4)cc32)cc1 [GW300660X] | 100 | 96 | 82 | 100 | 99 | 100 | 100 | 20 | 80 | 64 |
| COc1cc(N2CCN(C(C)C)CC2)ccc1Nc1nc(Nc2ccc(F)cc2C(=O)NC[C@@H](O)CO)c2cc[nH]c2n1 [GSK1392956A] | 1.4 | 1.1 | 90 | 86 | 89 | 100 | 94 | 89 | 100 | 88 |
| CN(C)c1cc2c(Nc3ccc4c(cnn4Cc4ccccc4)c3)ncnc2cn1 [GW282974X] | 100 | 63 | 100 | 100 | 100 | 87 | 100 | 92 | 100 | 99 |
| Cc1cc(O)cc(C)c1/C=C/c1cncc(C(N)=O)c1 [GW435821X] | 100 | 93 | 100 | 100 | 100 | 94 | 100 | 59 | 92 | 100 |
| COc1cc2ncnc(Nc3ccc4c(cnn4Cc4ccccc4)c3)c2cc1OC.Cl [GW282449A] | 100 | 100 | 100 | 100 | 100 | 100 | 100 | 92 | 100 | 100 |
| CC1=C(C(=O)Nc2ccc3[nH]ncc3c2)C(c2ccc(Cl)c(Cl)c2)CC(=O)N1 (stereo not shown) [GSK299115A] | 100 | 100 | 88 | 56 | 100 | 74 | 41 | 86 | 13 | 9.3 |
| Nc1ncnc2occ(-c3ccc(NC(=O)Nc4cc(C(F)(F)F)ccc4F)cc3)c12 [GW770249X] | 100 | 90 | 95 | 100 | 100 | 100 | 79 | 80 | 62 | 100 |
| COc1cc2ncn(-c3cc(O[C@H](C)c4ccccc4Cl)c(C(N)=O)s3)c2cc1OC [GSK237701A] | 100 | 100 | 64 | 70 | 98 | 82 | 100 | 70 | 46 | 100 |
| Cl.O=C(Nc1ccc(Oc2ccc3[nH]c(NC(=O)c4ccco4)nc3c2)cc1)Nc1cc(C(F)(F)F)ccc1F [GW683134A] | 100 | 88 | 91 | 100 | 89 | 97 | 100 | 90 | 94 | 87 |
| COc1ccc(COc2ccc(Cc3cnc(N)nc3N)cc2OC)cc1 [GW632580X] | 100 | 69 | 99 | 100 | 95 | 89 | 100 | 89 | 92 | 77 |
| COc1cc(/C=N/Nc2ncnc3[nH]ncc23)ccc1O [GW578748X] | 100 | 94 | 31 | 100 | 61 | 100 | 100 | 0.6 | 47 | 47 |
| COc1ccccc1-c1cc(/C=C2\C(=O)Nc3ncc(Br)cc32)cc(Br)c1O [GW442130X] | 100 | 87 | 74 | 100 | 85 | 100 | 100 | 100 | 82 | 55 |
| COc1ccc2[nH]c3c4[nH]c5ccc(OC)cc5c4c4c(c3c2c1)C(=O)NC4=O [GW296115X] | 95 | 66 | 94 | 66 | 76 | 89 | 100 | 39 | 84 | 47 |
| Cl.c1ccc(Cc2nc3ccc(Nc4ncnc5ccccc45)cc3[nH]2)cc1 [GR269666A] | 100 | 100 | 100 | 100 | 100 | 100 | 100 | 88 | 100 | 100 |

| SMILES | Percent Control (INSRR) [%] | Percent Control (INSR) [%] | Percent Control (IRAK1) [%] | Percent Control (IRAK3) [%] | Percent Control (IRAK4) [%] | Percent Control (ITK) [%] | Percent Control [1] [%] | Percent Control [2] [%] | Percent Control [3] [%] | Percent Control [4] [%] |
| --- | --- | --- | --- | --- | --- | --- | --- | --- | --- | --- |
| CC(C)COC(=O)c1ccc2c(c1)/C(=C/Nc1ccc(S(N)(=O)=O)cc1)C(=O)N2 [GW416981X] | 100 | 100 | 50 | 100 | 100 | 100 | 100 | 56 | 63 | 14 |
| COc1cccc(-n2ncc3c(N/N=C/c4ccncc4)ncnc32)c1 [GW784752X] | 100 | 100 | 37 | 0 | 99 | 100 | 100 | 96 | 66 | 83 |
| C/C(Nc1ccc(S(N)(=O)=O)cc1)=C1/C(=O)Nc2ccccc21 [GW335962X] | 100 | 66 | 82 | 88 | 91 | 100 | 100 | 61 | 73 | 52 |
| CN(C)CCNC(=O)Nc1ccc(N(C)c2ccnc(Nc3ccc(CS(C)(=O)=O)cc3)n2)cc1.Cl [GW830900A] | 99 | 75 | 59 | 31 | 80 | 83 | 100 | 33 | 30 | 40 |
| O=C(Nc1n[nH]c2nc(-c3ccc(O)cc3)c(Br)cc12)C1CC1 [SB-725317] | 100 | 100 | 56 | 100 | 89 | 100 | 60 | 63 | 24 | 6.9 |
| COC(=O)Nc1nc2ccc(Oc3ccc(NC(=O)Nc4cc(C(F)(F)F)ccc4F)cc3)cc2s1.Cl [GW693917A] | 100 | 68 | 97 | 100 | 90 | 74 | 71 | 80 | 57 | 61 |
| CCS(=O)(=O)c1ccc(OC)c(Nc2ncc(-c3cccc(F)c3)o2)c1 [GW621970X] | 100 | 100 | 48 | 100 | 61 | 100 | 100 | 98 | 100 | 75 |
| NS(=O)(=O)c1ccc(Nc2ncc(-c3ccccc3)o2)cc1 [GW572399X] | 100 | 100 | 99 | 100 | 100 | 90 | 100 | 87 | 100 | 71 |
| CN1CCN(C(=O)c2ccc(NC(=O)Nc3ccc(N(C)c4ccnc(Nc5ccc(CS(C)(=O)=O)cc5)n4)cc3)cc2)CC1.Cl [GW830263A] | 100 | 61 | 58 | 0.1 | 52 | 98 | 76 | 13 | 4.7 | 5.4 |
| CCc1ccc(Oc2nccc(-c3c(-c4ccc(F)cc4)ncn3C3CCNCC3)n2)cc1 [SB-242719] | 100 | 77 | 95 | 95 | 88 | 100 | 95 | 100 | 90 | 100 |
| COc1cccc(-c2c[nH]c3c(N/N=C/c4ccncc4)ncnc23)c1 [GW814408X] | 100 | 93 | 23 | 76 | 59 | 96 | 75 | 80 | 31 | 18 |
| COc1cc(C=NNc2ncnc3c2cnn3-c2ccccc2)ccc1O [GW513184X] | 100 | 100 | 43 | 28 | 72 | 100 | 100 | 84 | 72 | 81 |
| NS(=O)(=O)c1ccc(N/N=C2\C(=O)Nc3ccc(C(=O)NCc4ccncc4)cc32)cc1 [GW300657X] | 89 | 100 | 71 | 91 | 96 | 99 | 88 | 50 | 64 | 37 |
| CC1=C(C(=O)Nc2ccc3[nH]ncc3c2)C(c2ccc3ccccc3c2)CC(=O)N1 (stereo not shown) [GSK270822A] | 100 | 100 | 72 | 67 | 100 | 75 | 82 | 90 | 9.6 | 3.4 |
| Cl.O=C(Nc1ccc(Oc2ccc3[nH]c(NC(=O)c4ccccc4)nc3c2)cc1)Nc1cc(C(F)(F)F)ccc1F [GW709042A] | 100 | 85 | 89 | 100 | 86 | 100 | 99 | 96 | 100 | 77 |
| COc1ccc2cc(-c3c(-c4ccncc4)nc(-c4ccc(S(C)(=O)=O)cc4C)n3C)ccc2c1 [SB-633825] | 89 | 100 | 68 | 75 | 81 | 60 | 100 | 75 | 72 | 63 |
| C[C@@H](Oc1cc(-n2cnc3ccc(OC4CCN(C)CC4)cc32)sc1C(N)=O)c1ccccc1Cl [GSK579289A] | 90 | 64 | 73 | 83 | 94 | 77 | 100 | 75 | 75 | 7.2 |
| Cl.O=C(O[C@H]1CN[C@H](C#Cc2cc3ncnc(Nc4ccc5c(cnn5Cc5ccccc5)c4)c3s2)C1)N1CCOCC1 [GSK200398A] | 100 | 77 | 100 | 77 | 96 | 100 | 96 | 91 | 99 | 90 |
| COc1ccc2c(-c3ccnc(Nc4cccc(OC(F)(F)F)c4)n3)cnn2n1 [GW810372X] | 100 | 90 | 19 | 80 | 100 | 100 | 100 | 7.5 | 62 | 65 |
| Cl.O=S1CCN(Cc2ccc(-c3ccc4ncnc(Nc5ccc(OCc6ccccc6)c(F)c5)c4c3)o2)CC1 [GW576924A] | 100 | 100 | 100 | 100 | 100 | 100 | 100 | 89 | 100 | 100 |
